# Reference: PubChem BioAssay (NCATS)
# Results filed as inconclusive are left out. Entries that show only a call come without a potency. Active and inactive are the calls of the source. The call rests on the fitted dose curve; in most records, active means well fitted curve in the direction sought with a large enough effect; inconclusive means small, poorly fitted or top-dose-only effect, or another doubt; inactive means no such curve, though single readings can be large; an effect the other way counts as inactive or inconclusive.
# What was measured:
# [1] = P-glycoprotein substrates identified in KB-8-5-11 adenocarcinoma cell line, qHTS therapeutic library screen (AID 1346987); conditions: outcome: dose series up to 44.5 µM unless noted; further: nearly all actives have a fitted effect of over 65% in size; further: potency means the concentration at half of the fitted maximal effect
# Method in brief: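 Luminescence from CellTiter-Glo, read 5 min after addition, quantified survival of KB-8-5-11 (P-gp-overexpressing) cells exposed to compounds for 72 h. AC50 was derived from concentration-response curves.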
# [2] = P-glycoprotein substrates identified in KB-3-1 adenocarcinoma cell line, qHTS therapeutic library screen (AID 1346986); conditions: KB-3-1 parental cells viability, CellTiter-Glo, 72 h; further: nearly all actives have a fitted effect of over 60% in size
# Method in brief: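 In 1536-well format, 500 cells/well received pinned compound titrations and were incubated 72 h, 5% CO2. Viability was read by CellTiter-Glo; cytotoxic if AC50 < 10 uM and efficacy >50%.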
smiles,measurement,setting,value
CCc1ccc(S(=O)(=O)O)cc1,Potency,[1],inactive
Cc1cc(C(=O)NCCc2ccc(S(=O)(=O)NC(=O)NN3CCCCCC3)cc2)no1,Potency,[1],inactive
O=C(OCc1ccccc1)c1cccnc1,Potency,[1],inactive
CC1(O)CCC(C(C)(C)O)CC1 (stereo not drawn),Potency,[1],inactive
CCCCCCOC(=O)c1cccnc1,Potency,[1],inactive
O=[N+]([O-])O[C@@H]1CO[C@H]2[C@@H]1OC[C@@H]2O,Potency,[1],inactive
O=C(O[C@H]1CN2CCC1CC2)N1CCc2ccccc2[C@@H]1c1ccccc1,Potency,[1],inactive
COc1ccc2c(c1)OC(C)(C)C(c1ccccc1)C2c1ccc(OCCN2CCCC2)cc1 (stereo not drawn),Potency,[1],20.6 µM (active)
CCOC(=O)c1c[nH]c2cc(OCC(C)C)c(OCC(C)C)cc2c1=O,Potency,[1],inactive
CN(Cc1ccccc1)Cc1ccccc1,Potency,[1],inactive
CC(C)C1=CC2=CC[C@@H]3[C@](C)(CCC[C@@]3(C)C(=O)O)[C@H]2CC1,Potency,[1],inactive
CN1CCN(C(c2ccccc2)c2ccc(Cl)cc2)CC1 (stereo not drawn),Potency,[1],inactive
O=C(O)COc1ccccc1/C=N/NC(=O)c1ccncc1,Potency,[1],inactive
CC/C(=C(/CC)c1ccc(OP(=O)(O)O)cc1)c1ccc(OP(=O)(O)O)cc1,Potency,[1],inactive
Cc1cccc(C)c1NC(=O)C1CCCCN1C (stereo not drawn),Potency,[1],inactive
CO,Potency,[1],inactive
CC1CCC(NC(=O)N(CCCl)N=O)CC1 (stereo not drawn),Potency,[1],inactive
C[C@H]1[C@@H](OC(=O)CCC(=O)O)O[C@@H]2OC3(C)CC[C@H]4[C@H](C)CC[C@@H]1[C@@]24OO3,Potency,[1],4.61 µM (active)
CCC(=O)c1ccc2c(c1)N(CCCN1CCN(CCO)CC1)c1ccccc1S2,Potency,[1],inactive
C=CCCCCCCCCC(=O)OC,Potency,[1],inactive
C=CC[N@@+]12CC[C@@]34c5ccccc5N5/C=C6/[C@H]7C[C@H]8[C@@]9(CC[N@@+]8(CC=C)C/C7=C/CO)c7ccccc7N(/C=C(/[C@@H](C[C@@H]31)/C(=C\CO)C2)[C@H]54)[C@@H]69,Potency,[1],inactive
CCN(CC)CCOC(=O)c1cccnc1,Potency,[1],inactive
C=C(C)C1CC=C(C)CC1 (stereo not drawn),Potency,[1],inactive
COc1cc(NCCCC(C)N)c2ncccc2c1 (stereo not drawn),Potency,[1],inactive
OCC(O)CO,Potency,[1],inactive
CCC(O)c1ccccc1 (stereo not drawn),Potency,[1],inactive
COC(=O)CC[C@H](N)C(=O)O,Potency,[1],inactive
CCN(CC)C(=S)S,Potency,[1],inactive
NC[C@H]1O[C@H](O[C@H]2[C@H](O)[C@@H](O[C@H]3O[C@H](CO)[C@@H](O)[C@H](N)[C@H]3O)[C@H](N)C[C@@H]2N)[C@H](N)C[C@@H]1O,Potency,[1],inactive
CC(=O)N[C@@H](C=O)[C@@H](O)[C@H](O)[C@H](O)CO,Potency,[1],inactive
CN[C@@H]1[C@H](O[C@H]2[C@H](O[C@H]3[C@H](O)[C@@H](O)[C@H](N=C(N)N)[C@@H](O)[C@@H]3N=C(N)N)O[C@@H](C)[C@]2(O)C=O)O[C@@H](CO)[C@H](O)[C@H]1O,outcome,[2],inactive
same,outcome,[1],inactive [setting not given]
CCCCCCCCCCCCCCCCCC[N+](C)(C)CCC[Si](OC)(OC)OC,Potency,[1],inactive
O=C1c2c(O)cccc2[C@H]([C@@H]2O[C@H](CO)[C@@H](O)[C@H](O)[C@H]2O)c2cc(CO)cc(O)c21,Potency,[1],inactive
O=C(O)Cc1cc(I)c(Oc2ccc(O)c(I)c2)c(I)c1,Potency,[1],inactive
CO/N=C(\C(=O)N[C@@H]1C(=O)N2C(C(=O)O)=CCS[C@H]12)c1csc(N)n1,Potency,[1],inactive
NC(N)=NCC1COC2(CCCCC2)O1 (stereo not drawn),Potency,[1],inactive
O=C1CCC(c2ccccc2)(C2CCN(Cc3ccccc3)CC2)C(=O)N1 (stereo not drawn),Potency,[1],inactive
CCCCC(CC)CCC(CC(C)C)OS(=O)(=O)O (stereo not drawn),Potency,[1],inactive
FC(F)OC(Cl)C(F)(F)F (stereo not drawn),Potency,[1],inactive
c1ccc(-n2cnnn2)cc1,Potency,[1],inactive
O=S(=O)(O)CC(S)CS (stereo not drawn),Potency,[1],inactive
NC(=O)c1cc[n+](CC2=C(C(=O)O)N3C(=O)[C@@H](NC(=O)C(c4ccccc4)S(=O)(=O)[O-])[C@H]3SC2)cc1 (stereo partly drawn),Potency,[1],inactive
CC(=O)OCC1=C(C(=O)O)N2C(=O)[C@@H](NC(=O)Cc3ccccc3)[C@H]2SC1,Potency,[1],inactive
O=C(O)Cc1nn(Cc2ccc(Br)cc2F)c(=O)c2ccccc12,Potency,[1],inactive
Cc1ncc(COP(=O)(O)O)c(CN)c1O,Potency,[1],inactive
FC(F)(F)COCC(F)(F)F,Potency,[1],inactive
CCOC(=O)c1cc(-c2ccccc2)nc2ccc(C)cc12,Potency,[1],inactive
O=C(O)[C@@H]1C[C@H](CP(=O)(O)O)CCN1,Potency,[1],inactive
O=C(O)/C=C/c1ccccc1,Potency,[1],inactive
Cc1cccc(C)c1Nc1ncccc1C(=O)O,Potency,[1],inactive
Cc1ccc(S(=O)(=O)O)cc1C,Potency,[1],inactive
CO/N=C(/C(=O)N[C@@H]1C(=O)N2C(C(=O)O)=C(COC(N)=O)CS[C@H]12)c1ccco1,Potency,[1],inactive
